In PubChem BioAssay (NCI):
This is part of a sample that, as a whole, favours compounds with a hit. Of some 83,000 tested, about 20% had one in any assay.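 A percent growth of 40 corresponds to 60% growth inhibition; 0 means no net growth; -100 means all cells died. Active threshold: below 10.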 Calls of active or inactive are those of the source.

Key:
Assay in all cases: NCI-60 one-dose screen, 48 h (100 = growth as untreated, 0 = no growth, -100 = all killed)
Details in all cases: 10 µM unless noted
NCI-H23 lung = test system: NCI-H23 lung
NCI-H226 lung = test system: NCI-H226 lung
NCI-H322M lung = test system: NCI-H322M lung
HOP-62 NSCLC = test system: HOP-62 NSCLC
NCI-H460 lung = test system: NCI-H460 lung
NCI-H522 lung = test system: NCI-H522 lung
A549/ATCC NSCLC = test system: A549/ATCC NSCLC
786-0 renal = test system: 786-0 renal
COLO 205 colon = test system: COLO 205 colon
DU-145 prostate = test system: DU-145 prostate
K-562 leukemia = test system: K-562 leukemia
MALME-3M melanoma = test system: MALME-3M melanoma
MDA-MB-231 breast = test system: MDA-MB-231 breast
RXF 393 renal = test system: RXF 393 renal
SF-268 CNS = test system: SF-268 CNS
SF-295 CNS = test system: SF-295 CNS
SF-539 CNS = test system: SF-539 CNS
UACC-257 melanoma = test system: UACC-257 melanoma
M14 melanoma = test system: M14 melanoma

Measured: growth

O=C(Cc1ccc([N+](=O)[O-])cc1)Oc1ccccc1
inactive: NCI-H23 lung 109% | NCI-H226 lung 111% | NCI-H322M lung 103% | HOP-62 NSCLC 102% | NCI-H460 lung 114% | NCI-H522 lung 97.2% | A549/ATCC NSCLC 111% | 786-0 renal 104% | COLO 205 colon 109% | DU-145 prostate 129% | K-562 leukemia 104% | MALME-3M melanoma 146% | MDA-MB-231 breast 108% | RXF 393 renal 122% | SF-268 CNS 111% | SF-295 CNS 121% | SF-539 CNS 105% | UACC-257 melanoma 110% | M14 melanoma 106%

COc1cc(C2CC(c3cccc(Nc4ccnc5cc(Cl)ccc45)c3)=NN2C=O)cc(OC)c1OC (centres undefined)
inactive: NCI-H322M lung 32.5% | A549/ATCC NSCLC 18.4% | 786-0 renal 11.3% | K-562 leukemia 19.4% | SF-268 CNS 25.3% | UACC-257 melanoma 37.6%
active: NCI-H23 lung 4.02% | NCI-H226 lung 2.98% | HOP-62 NSCLC 1.34% | NCI-H460 lung 7.22% | NCI-H522 lung -4.52% | COLO 205 colon -22.6% | DU-145 prostate -2.32% | MALME-3M melanoma -5.46% | MDA-MB-231 breast 6.76% | RXF 393 renal -25.1% | SF-295 CNS -11.6% | SF-539 CNS -26.3% | M14 melanoma -26.7%

CCCCOC(=O)c1cc(O)c(O)c(O)c1
inactive: NCI-H23 lung 88.2% | NCI-H226 lung 96.7% | NCI-H322M lung 86.5% | HOP-62 NSCLC 76.2% | NCI-H460 lung 58.9% | A549/ATCC NSCLC 64.7% | 786-0 renal 79.2% | COLO 205 colon 101% | DU-145 prostate 74% | K-562 leukemia 66.3% | MALME-3M melanoma 122% | MDA-MB-231 breast 66.4% | RXF 393 renal 82% | SF-268 CNS 53.5% | SF-295 CNS 102% | SF-539 CNS 48.5% | UACC-257 melanoma 96.4% | M14 melanoma 84.1%
active: NCI-H522 lung -1.17%

COc1cc2ncnc(Nc3ccc(S(=O)(=O)Nc4nccs4)cc3)c2cc1OCCCN1CCOCC1
inactive: NCI-H23 lung 104% | NCI-H226 lung 99.7% | NCI-H322M lung 102% | HOP-62 NSCLC 93.3% | NCI-H460 lung 105% | NCI-H522 lung 88.6% | A549/ATCC NSCLC 103% | 786-0 renal 108% | COLO 205 colon 103% | DU-145 prostate 110% | K-562 leukemia 106% | MALME-3M melanoma 99.8% | MDA-MB-231 breast 99.2% | RXF 393 renal 111% | SF-268 CNS 98.3% | SF-295 CNS 108% | SF-539 CNS 98.6% | UACC-257 melanoma 101% | M14 melanoma 107%

COc1ccc(-c2cc(C(=O)Nc3ccc(Br)cc3)nc3[nH]c(=O)sc23)cc1
inactive: NCI-H23 lung 23.6% | NCI-H226 lung 63.4% | NCI-H322M lung 46.8% | HOP-62 NSCLC 72.7% | NCI-H460 lung 28.8% | A549/ATCC NSCLC 20.3% | 786-0 renal 57.2% | COLO 205 colon 42.3% | DU-145 prostate 54.9% | K-562 leukemia 27% | MALME-3M melanoma 25% | MDA-MB-231 breast 84.8% | RXF 393 renal 65.1% | SF-268 CNS 51.6% | SF-295 CNS 53.2% | SF-539 CNS 43.6% | UACC-257 melanoma 16.4% | M14 melanoma 44.4%
active: NCI-H522 lung -9.13%

O/N=C/c1ccncc1
inactive: NCI-H23 lung 101% | NCI-H226 lung 107% | NCI-H322M lung 110% | HOP-62 NSCLC 104% | NCI-H460 lung 106% | NCI-H522 lung 83.7% | A549/ATCC NSCLC 96.5% | 786-0 renal 109% | COLO 205 colon 108% | DU-145 prostate 103% | K-562 leukemia 106% | MALME-3M melanoma 98.7% | MDA-MB-231 breast 118% | RXF 393 renal 122% | SF-268 CNS 111% | SF-295 CNS 96% | SF-539 CNS 115% | UACC-257 melanoma 100% | M14 melanoma 115%

CCn1c(Cc2ccccc2Nc2c(Cl)cccc2Cl)nnc1SCC(=O)Nc1cccc(OC)c1
inactive: NCI-H23 lung 85% | NCI-H226 lung 83.3% | NCI-H322M lung 79.4% | HOP-62 NSCLC 94.2% | NCI-H460 lung 84.8% | NCI-H522 lung 42.6% | A549/ATCC NSCLC 66.1% | 786-0 renal 89.8% | COLO 205 colon 96.4% | DU-145 prostate 94% | K-562 leukemia 62.6% | MALME-3M melanoma 94.3% | MDA-MB-231 breast 61.6% | RXF 393 renal 90% | SF-268 CNS 82.1% | SF-295 CNS 81.9% | SF-539 CNS 105% | UACC-257 melanoma 97.6% | M14 melanoma 76.4%

CCN(CC)C(=O)O/N=C(/C)c1ccccc1
inactive: NCI-H23 lung 95.1% | NCI-H226 lung 114% | NCI-H322M lung 102% | HOP-62 NSCLC 110% | NCI-H460 lung 110% | NCI-H522 lung 92.1% | A549/ATCC NSCLC 96.1% | 786-0 renal 96.6% | COLO 205 colon 115% | DU-145 prostate 100% | K-562 leukemia 102% | MALME-3M melanoma 130% | MDA-MB-231 breast 91% | RXF 393 renal 102% | SF-268 CNS 104% | SF-295 CNS 105% | SF-539 CNS 88.1% | UACC-257 melanoma 105% | M14 melanoma 101%

NS(=O)(=O)c1ccc(CCn2c(SCC(=O)N/N=C/c3cccnc3)nc3ccccc3c2=O)cc1
inactive: NCI-H23 lung 93.3% | NCI-H226 lung 83% | NCI-H322M lung 101% | HOP-62 NSCLC 83.3% | NCI-H460 lung 90.5% | NCI-H522 lung 68.5% | A549/ATCC NSCLC 97.3% | 786-0 renal 92.4% | COLO 205 colon 97.3% | DU-145 prostate 98.9% | K-562 leukemia 61% | MALME-3M melanoma 81.7% | MDA-MB-231 breast 98.5% | RXF 393 renal 93.4% | SF-268 CNS 89.7% | SF-295 CNS 85.7% | SF-539 CNS 104% | UACC-257 melanoma 107% | M14 melanoma 94.7%

O=C1/C=C/[C@@H](O)[C@@H]2C[C@@H](O)C[C@H]2/C=C/CCC[C@H]([C@@H](O)CO)O1
inactive: NCI-H23 lung 93% | NCI-H226 lung 106% | NCI-H322M lung 91.9% | HOP-62 NSCLC 108% | NCI-H460 lung 115% | NCI-H522 lung 92.8% | A549/ATCC NSCLC 96.1% | 786-0 renal 50.3% | COLO 205 colon 94.3% | DU-145 prostate 135% | K-562 leukemia 95.2% | MALME-3M melanoma 64.4% | MDA-MB-231 breast 91.6% | RXF 393 renal 24.9% | SF-268 CNS 60.8% | SF-295 CNS 87.7% | SF-539 CNS 74.3% | UACC-257 melanoma 69.3% | M14 melanoma 68.8%

CC(=O)O[C@@H]1CC2C(C)(C)CCCC2(C)C2=C1C(=O)C(C(C)C)=CC2=O (some centres undefined)
inactive: 786-0 renal 16% | SF-268 CNS 27.1%
active: NCI-H23 lung 8.94% | NCI-H226 lung -78% | NCI-H322M lung -19.1% | HOP-62 NSCLC -25.6% | NCI-H460 lung -8.52% | NCI-H522 lung -27.1% | A549/ATCC NSCLC -35% | COLO 205 colon -50.8% | DU-145 prostate -19.2% | K-562 leukemia 6.8% | MALME-3M melanoma -12.8% | MDA-MB-231 breast -15% | RXF 393 renal -57.8% | SF-295 CNS -34.1% | SF-539 CNS -39.3% | UACC-257 melanoma -52% | M14 melanoma -60.9%

COc1ccc(C2=NNC(c3ccc(Oc4nc5c(c(=O)n(C)c(=O)n5C)n4C)c(OC)c3)C2)cc1 (centres undefined)
inactive: NCI-H23 lung 103% | NCI-H226 lung 89.7% | NCI-H322M lung 102% | HOP-62 NSCLC 101% | NCI-H460 lung 95% | NCI-H522 lung 84.4% | A549/ATCC NSCLC 90.5% | 786-0 renal 98.7% | COLO 205 colon 127% | DU-145 prostate 109% | K-562 leukemia 112% | MALME-3M melanoma 103% | MDA-MB-231 breast 93.3% | RXF 393 renal 87.5% | SF-268 CNS 93.4% | SF-295 CNS 88.9% | SF-539 CNS 97.8% | UACC-257 melanoma 97.8% | M14 melanoma 96.9%

CC(C)CC1NC(=O)C(CC(C)C)N(CO)C1=O (centres undefined)
inactive: NCI-H23 lung 104% | NCI-H226 lung 91.3% | NCI-H322M lung 95% | HOP-62 NSCLC 107% | NCI-H460 lung 116% | NCI-H522 lung 90.4% | A549/ATCC NSCLC 102% | 786-0 renal 102% | COLO 205 colon 111% | DU-145 prostate 119% | K-562 leukemia 97.1% | MALME-3M melanoma 101% | MDA-MB-231 breast 97.1% | RXF 393 renal 111% | SF-268 CNS 112% | SF-295 CNS 120% | SF-539 CNS 111% | UACC-257 melanoma 102% | M14 melanoma 101%

O=C1CCCN1C1CCN2CCCc3cccc1c32 (centres undefined)
inactive: NCI-H23 lung 105% | NCI-H226 lung 111% | NCI-H322M lung 114% | HOP-62 NSCLC 97% | NCI-H460 lung 110% | NCI-H522 lung 84.2% | A549/ATCC NSCLC 107% | 786-0 renal 101% | COLO 205 colon 110% | DU-145 prostate 119% | K-562 leukemia 109% | MALME-3M melanoma 94.2% | MDA-MB-231 breast 101% | RXF 393 renal 128% | SF-268 CNS 112% | SF-295 CNS 110% | SF-539 CNS 101% | UACC-257 melanoma 111% | M14 melanoma 100%

CN1C(=O)N(C)C2C1NN=c1s/c(=C\c3ccc(Br)cc3)c(=O)n12 (centres undefined)
active: NCI-H522 lung -14.6% | COLO 205 colon 0.786% | RXF 393 renal 9.08% | SF-539 CNS 7.53%
inactive: NCI-H23 lung 41.9% | NCI-H226 lung 59.8% | NCI-H322M lung 49.7% | HOP-62 NSCLC 32.4% | NCI-H460 lung 13.4% | A549/ATCC NSCLC 38.8% | 786-0 renal 30.2% | DU-145 prostate 17.2% | K-562 leukemia 10.7% | MALME-3M melanoma 67.7% | MDA-MB-231 breast 66.1% | SF-268 CNS 39.4% | SF-295 CNS 23.1% | UACC-257 melanoma 46% | M14 melanoma 32.8%

c1coc(CNc2c3ccccc3nc3ccccc23)c1
inactive: NCI-H23 lung 63.6% | NCI-H226 lung 62.9% | NCI-H322M lung 65% | HOP-62 NSCLC 69.6% | NCI-H460 lung 56.5% | NCI-H522 lung 47.3% | A549/ATCC NSCLC 61.9% | 786-0 renal 65.7% | COLO 205 colon 35.2% | DU-145 prostate 76% | K-562 leukemia 44.7% | MALME-3M melanoma 90.4% | MDA-MB-231 breast 60.5% | RXF 393 renal 61.5% | SF-268 CNS 85.7% | SF-295 CNS 53.9% | SF-539 CNS 65.9% | UACC-257 melanoma 81.7% | M14 melanoma 79.7%
